Hits are enriched below; roughly 3.7% of the tested compounds scored in any of these assays.
tim23-1 inh: tim23-1 yeast growth inhibition; S. cerevisiae tim23-1 growth, BacTiter-Glo luminescence, 24 h; AID 463212; inhibition, % at 20 µM; actives 1.3% (n = 330,000);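 active means growth inhibition of the mutant yeast at or above 50%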;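 further: temperature-sensitive mutant grown at 25 °C; plate controls were DMSO-treated mutant yeast for no effect and medium wells lacking yeast for full effect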
TIM10 inh: inhibits growth of TIM10 yeast strain; actives 1.4% (n = 330,000); inhibition, % at 10 µM; AID 463195; S. cerevisiae TIM10 strain growth, BacTiter-Glo luminescence, 24 h;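 active means inhibition of 40% or more at the single tested concentration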;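 further: wild-type TIM10 isogenic control strain grown at permissive 25 °C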
PfHsp90 set2: growth inhibition of yeast expressing Plasmodium Hsp90. actives 0.32% (n = 310,000). inhibition, % at 9.4 µM. S. cerevisiae expressing PfHsp90, BacTiter-Glo ATP, 48 h; yeast lacking PDR1 and PDR3 efflux regulators. AID 504621;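 active means every replicate shows inhibition above about 80%, whatever the replicate mean, limit read from the data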;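 further: 0% = DMSO neutral controls and 100% = 20 µM radicicol positive controls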
tim10-1 inh: tim10-1 yeast growth inhibition; actives 2.2% (n = 330,000); inhibition, % at 20 µM; S. cerevisiae tim10-1 ts strain growth, BacTiter-Glo, 24 h; AID 463190;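 active means inhibition of at least 40%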;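 further: mutant grown at 25 °C; 0% = DMSO wells with yeast and 100% = wells holding no yeast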
V-ATPase pH: alters yeast V-ATPase proton transport | AID 504577 | S. cerevisiae, pHLuorin cytosolic pH fluorescence | actives 0.37% (n = 350,000) | response, % at 10 µM; in the data active means response mostly above about 7.3%, no sharp cut-off; inactive means mostly below about 5.4%; further: actives read high
tim10-1 confirm: tim10-1 yeast growth inhibition, confirmed | shares compounds with tim10-1 inh | S. cerevisiae tim10-1 ts strain growth, BacTiter-Glo, 24 h | inhibition, % at 20 µM | actives 56% (n = 7,400);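 active means inhibition of yeast growth at or above a set limit in either of two repeat tests at 20 µM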;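 further: tim10-1 mutant grown at permissive 25 °C to find synthetic lethal compounds; 0% = DMSO yeast wells and 100% = medium wells without yeast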
Active calls of the source: *.

`CC1CCc2nc(NC(=O)C3CC3)sc2C1` (stereo unspecified) gave tim23-1 inh 40, TIM10 inh 17, PfHsp90 set2 -8, tim10-1 inh 36 and V-ATPase pH -4.
For CCOC(=O)c1ccc(NC(=S)NCCc2ccccc2F)cc1 the results were tim23-1 inh 27, TIM10 inh 34, tim10-1 inh 40*, V-ATPase pH -1 and tim10-1 confirm 17.
`Cc1cccc(C)c1NC(=S)NCCSc1ccc(Cl)cc1` gave tim23-1 inh 17, TIM10 inh 31, PfHsp90 set2 2, tim10-1 inh 42*, V-ATPase pH 6 and tim10-1 confirm 24.
For CC(NC(=O)C12CC3CC(CC(C3)C1)C2)C(=O)NN=Cc1ccc([N+](=O)[O-])o1 (stereo unspecified) the results were tim23-1 inh 27, TIM10 inh 17, PfHsp90 set2 16, tim10-1 inh 25 and V-ATPase pH -2.
For O=C1C2C(c3ccccc3)CC=CC2[C@H](c2ccc3ccccc3c2)N1Cc1ccccc1 (stereo partly specified) the results were tim23-1 inh 7, TIM10 inh 3, PfHsp90 set2 -12, tim10-1 inh 46*, V-ATPase pH 6 and tim10-1 confirm 38*.
For c1csc(C(c2nnnn2C2CCCCC2)N2CCN(c3nc4ccccc4s3)CC2)c1 (stereo unspecified) the results were PfHsp90 set2 72 and V-ATPase pH 1.
For CCN(CC)S(=O)(=O)c1ccc(NC(=O)Cc2cccs2)cc1 the results were tim23-1 inh 26, TIM10 inh 4, PfHsp90 set2 0, tim10-1 inh 45*, V-ATPase pH 1 and tim10-1 confirm 21.
Clc1nc(-c2ccccc2)cc(-c2ccccc2)n1 was read as tim23-1 inh 34, TIM10 inh 25, PfHsp90 set2 -26, tim10-1 inh 43*, V-ATPase pH -1 and tim10-1 confirm 27.
COc1ccc(N2CCN(C(=O)CCS(=O)(=O)c3ccc(C)cc3)CC2)cc1 was read as tim23-1 inh 6, TIM10 inh 4, PfHsp90 set2 -9, tim10-1 inh 9 and V-ATPase pH 0.
Screening COc1cccc(S(=O)(=O)N(C)C[C@@H]2Oc3cc(Br)ccc3S(=O)(=O)N([C@@H](C)CO)C[C@@H]2C)c1 returned V-ATPase pH -2.
`COc1ccc(-c2nn(-c3ccccc3)cc2CNC[C@H]2O[C@@H](n3cnc(C(N)=O)n3)[C@H](O)[C@@H]2O)cc1` gave PfHsp90 set2 -6 and V-ATPase pH 0.
`Cc1ccc([C@@H]2[C@@H]3C(=O)N(C)C(=O)[C@@H]3[C@]3(Cc4ccccc4)C(=O)N(Cc4ccccn4)CC(=O)N23)o1` gave tim23-1 inh 18, TIM10 inh 1, tim10-1 inh -14 and V-ATPase pH 1.
COc1ccc(/C=C\C(=O)O[C@@H]2C(O)C(O[C@@H]3OC(C)[C@H](O[C@@H]4OCC(O[C@H]5O[C@H](CO)[C@@H](O)C(O)C5O)C(O)C4O)C(O)C3O)[C@H](OC(=O)[C@]34CCC(C)(C)C[C@@H]3C3=CCC5[C@@]6(C)CC(O)C(O[C@@H]7OC(CO)C(O)[C@H](O)[C@H]7O)[C@@](C)(C(=O)O)C6CC[C@@]5(C)[C@]3(CO)CC4)O[C@H]2C)cc1 (stereo partly specified) was read as tim23-1 inh 16, TIM10 inh -12, PfHsp90 set2 108*, tim10-1 inh 48*, V-ATPase pH 0 and tim10-1 confirm 38*.
For COC(=O)c1[nH]c2ccc(Br)cc2c1NC(=O)CN1CCCc2ccccc21 the results were tim23-1 inh 35, TIM10 inh 23, PfHsp90 set2 -18, tim10-1 inh 46*, V-ATPase pH 2 and tim10-1 confirm 34*.
`CCCCCC(=O)Nc1nc(C)c(-c2csc(Nc3ccc(Cl)cc3)n2)s1` gave tim23-1 inh 21, TIM10 inh 28, PfHsp90 set2 4, tim10-1 inh 41*, V-ATPase pH 1 and tim10-1 confirm 26.
Cc1ccc(C(c2c(C)[nH][nH]c2=O)c2c(C)[nH][nH]c2=O)cc1 was read as tim23-1 inh 20, TIM10 inh 11, PfHsp90 set2 8, tim10-1 inh 42*, V-ATPase pH -1 and tim10-1 confirm 30.
`CCN(C(=O)CSc1nnc(-c2cccs2)o1)C1CCS(=O)(=O)C1` (stereo unspecified) gave tim23-1 inh 4, TIM10 inh -18, PfHsp90 set2 2, tim10-1 inh 8 and V-ATPase pH -4.
Screening Cc1cc2nc(-c3ccc4c(c3)CCC4)ccn2n1 returned tim23-1 inh 19, TIM10 inh -23, PfHsp90 set2 -15, tim10-1 inh 41*, V-ATPase pH -5 and tim10-1 confirm 20.

From PubChem BioAssay
